One may read the AC50 as the concentration giving half of the maximal activity seen.

The source made the active and inactive calls. The calls were made as follows: active = hit-call score of the fitted dose curve at least 0.9, where 1 is the maximum; inactive = score below 0.9.

Assay [1] can be described thus: ATG_E_Box_CIS: Attagene CIS-FACTORIAL HepG2 Assay for human Enhancer Box (E-box) (AID 2282936). The conditions noted are these: HepG2 E-box cis-reporter transcription, actives raise or lower the signal. Summed up: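 DMSO served as negative control and baseline for bidirectional fitting. Human hepatoma HepG2 cells, transiently transfected with cis-reporter constructs, were dosed 24 h; reporter mRNA read by RT-PCR and capillary electrophoresis.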

The nature of assay [2]: ATG_M_61_CIS: Attagene CIS-FACTORIAL HepG2 Assay for M61 Transcription Factor (Internal Marker) (AID 2282937). The conditions noted are these: HepG2 Attagene CIS-FACTORIAL M61 internal marker reporter; actives raise or lower the signal. The method in brief:
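Background-control endpoint: HepG2 cells with cis-regulated reporter constructs, 24 h exposure, reporter mRNA detected via fluorescent primer extension and capillary electrophoresis; values from bidirectional fitting with DMSO baseline.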

Assay [3] in a line: ATG_EGR_CIS: Attagene CIS-FACTORIAL HepG2 Assay for human Early Growth Response 1 (EGR1) (AID 2282938). The conditions noted are these: HepG2 Attagene CIS-FACTORIAL EGR reporter mRNA; actives raise or lower the signal. Summed up:
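Endpoint derived by bidirectional fitting versus DMSO vehicle. Method: cis-promoter reporter units transfected into HepG2, 24 h dosing, RNA isolation, RT-PCR with 6-FAM primer extension and HpaI digestion, then capillary electrophoresis fluorescence detection.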

Assay [4] is described as follows: ATG_M_19_CIS: Attagene CIS-FACTORIAL HepG2 Assay for M19 Transcription Factor (Internal Marker) (AID 2282939). The conditions noted are these: HepG2 Attagene CIS-FACTORIAL M19 internal marker reporter; actives raise or lower the signal. Summed up: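 HepG2 cells transiently transfected with cis-regulated multiplexed reporter units, dosed 24 h. Reporter mRNA quantified by RT-PCR and capillary electrophoresis; internal background marker fitted bidirectionally versus DMSO.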

A short description of assay [5]: ATG_ERE_CIS: Attagene CIS-FACTORIAL HepG2 Assay for Estrogen Response Element (ERE) (AID 2282940). As to conditions: HepG2 ERE cis-reporter, Attagene RNA transcript; actives raise or lower the signal. Summed up:
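HepG2 cells transiently transfected with multiplexed cis-element reporter units, measuring endogenous transcription factor activity; ERE reporter mRNA quantified after 24 h exposure by RT-PCR, fluorescent labelling, HpaI digestion and capillary electrophoresis. Bidirectional change versus DMSO.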

Assay [6] can be described thus: ATG_Ets_CIS: Attagene CIS-FACTORIAL HepG2 Assay for human Erythroblast Transformation Specific (ETS) (AID 2282941). The conditions noted are these: HepG2 ETS cis-reporter transcription, actives raise or lower the signal. The method in brief: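 After transient cis-reporter transfection, HepG2 cells receive test chemical for 24 h. Reporter mRNA levels, measured by RT-PCR and capillary electrophoresis fluorescence, are analysed bidirectionally relative to the DMSO baseline.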

Assay [7] has as its target Hepatocyte nuclear factor 3-beta (Homo sapiens) (UniProt Q9Y261). In words: ATG_FoxA2_CIS: Attagene CIS-FACTORIAL HepG2 Assay for human Forkhead box A2 (FOXA2) (AID 2282942). As to conditions: HepG2 cis-reporter transcription factor activity, 24 h; actives raise or lower the signal. Summed up:
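Measured: reporter mRNA induction or loss in HepG2 transiently carrying multiple cis-regulated reporter units, 24 h after dosing. Quantified by RT-PCR plus capillary electrophoresis, normalised to DMSO.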

Assay [8] can be described thus: ATG_FoxO_CIS: Attagene CIS-FACTORIAL HepG2 Assay for human Forkhead box O (FoxO) (AID 2282943). The conditions noted are these: HepG2 Attagene cis-reporter, FoxO element, mRNA; actives raise or lower the signal. Summed up:
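Endogenous transcription factor activity read from multiplexed cis-promoter reporter transcripts in transiently transfected HepG2, 24 h after dosing. Reporter RNA measured via RT-PCR plus capillary electrophoresis of FAM-labeled products; gain or loss relative to DMSO.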

A short description of assay [9]: ATG_GATA_CIS: Attagene CIS-FACTORIAL HepG2 Assay for human GATA Binding Protein (AID 2282944). The conditions noted are these: HepG2 GATA cis-element reporter, Attagene multiplex mRNA; actives raise or lower the signal. Summed up:
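HepG2 cells transiently transfected with multiplexed cis-element reporter units measure endogenous GATA activity; after 24 h compound exposure, reporter mRNA quantified by RT-PCR and capillary electrophoresis. Changes fitted in both directions vs DMSO.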

The nature of assay [10]: ATG_GLI_CIS: Attagene CIS-FACTORIAL HepG2 Assay for human Zinc Finger Protein GLI1 (AID 2282945). As to conditions: HepG2, Attagene cis-factorial reporter mRNA, GLI element; actives raise or lower the signal. Summed up: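 Bidirectional curve fits relative to DMSO, using reporter mRNA levels from RT-PCR plus capillary electrophoresis. Cells were HepG2 transiently carrying cis-regulated reporter constructs, harvested 24 h after dosing.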

For assay [11], the target named is Bile acid receptor (Homo sapiens) (UniProt Q96RI1). In words: ATG_IR1_CIS: Attagene CIS-FACTORIAL HepG2 Assay for human Nuclear Receptor Subfamily 1 Group H Member 4 (NR1H4), IR1 submotif (AID 2282946). As to conditions: IR1 reporter transcription, actives raise or lower the signal. The method in brief: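 Cells (human HepG2) carry transiently transfected cis-promoter reporter transcription units. Compounds are incubated 24 h, total RNA is reverse-transcribed and amplified, and labelled fragments are resolved by capillary electrophoresis. Curves use DMSO as baseline.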

The nature of assay [12]: ATG_ISRE_CIS: Attagene CIS-FACTORIAL HepG2 Assay for human Interferon Regulatory Factor 1 (IRF1) binding to an Interferon-Stimulated Response Element (ISRE) (AID 2282948). As to conditions: HepG2 ISRE cis-reporter (Attagene), mRNA transcription readout; actives raise or lower the signal. The method in brief: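 Quantitation relies on labelled RT-PCR fragments separated by capillary electrophoresis. Human HepG2 cells bearing cis-promoter reporter constructs were treated 24 h; DMSO served as baseline for bidirectional fitting.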

Assay [13] in a line: ATG_M_32_CIS: Attagene CIS-FACTORIAL HepG2 Assay for M32 Transcription Factor (Internal Marker) (AID 2282949).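 Also: background control marker of the multiplexed CIS panel rather than a real target.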 As to conditions: HepG2 Attagene cis-factorial M32 reporter, mRNA; actives raise or lower the signal. The method in brief:
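Following 24 h chemical exposure of HepG2 cells transiently expressing cis-promoter reporter constructs, reporter transcript levels were determined by RT-PCR with fluorescent labelling and capillary electrophoresis, then fitted bidirectionally against DMSO.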

Assay [14] is described as follows: ATG_M_06_CIS: Attagene CIS-FACTORIAL HepG2 Assay for M06 Transcription Factor (Internal Marker) (AID 2282950). As to conditions: HepG2 Attagene CIS-FACTORIAL M06 internal marker reporter; actives raise or lower the signal. Summed up:
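Internal background marker within multiplexed cis-reporter HepG2 system. Cells transiently transfected, dosed 24 h; reporter mRNA measured by RT-PCR, HpaI digestion and capillary electrophoresis. Bidirectional fit relative to DMSO.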

The target of assay [15] is Hypoxia-inducible factor 1-alpha (Homo sapiens) (UniProt Q16665). The assay is described as follows: ATG_HIF1a_CIS: Attagene CIS-FACTORIAL HepG2 Assay for human Hypoxia Inducible Factor 1 (HIF1A) (AID 2282951). As to conditions: HepG2 Attagene cis-factorial HIF1a reporter transcription; actives raise or lower the signal. The method in brief: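 Dosed 24 h, transfected HepG2 cells yielded total RNA whose reporter transcripts were RT-PCR-amplified and sized by capillary electrophoresis using fluorescent labelling; DMSO defined baseline, with gain and loss of signal both fitted.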

Assay [16] addresses Hepatocyte nuclear factor 6 (Homo sapiens) (UniProt Q9UBC0). In words: ATG_HNF6_CIS: Attagene CIS-FACTORIAL HepG2 Assay for human Hepatocyte Nuclear Factor 6 (HNF6) (AID 2282952). As to conditions: HepG2 Attagene cis-factorial HNF6 reporter transcription; actives raise or lower the signal. Summed up:
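Transiently transfected HepG2 cells expressing cis-regulated reporter transcription units were exposed to chemical for 24 h in a 24-well format. Reporter transcript abundance was determined by fluorescence capillary electrophoresis.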

Assay [17] has as its target Heat shock factor protein 1 (Homo sapiens) (UniProt Q00613). In words: ATG_HSE_CIS: Attagene CIS-FACTORIAL HepG2 Assay for human Heat Shock Transcription Factor 1 (HSE) (AID 2282953). The conditions noted are these: HepG2 HSE cis-reporter, Attagene RNA transcription; actives raise or lower the signal. The method in brief:
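HepG2 cells transfected with cis-promoter reporter units sensing endogenous transcription factor activity; reporter mRNA quantified 24 h post-dose by RT-PCR and capillary electrophoresis of 6-FAM-labelled products. Bidirectional fitting against DMSO.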

Assay [18] in a line: ATG_MRE_CIS: Attagene CIS-FACTORIAL HepG2 Assay for human Metal Responsive Element (MRE) (AID 2282954). As to conditions: HepG2 MRE cis-reporter transcription, Attagene multiplex; actives raise or lower the signal. The method in brief: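 After a 24 h chemical exposure, transiently transfected HepG2 cells yield RNA whose reporter sequences are amplified, FAM-labelled and sized by capillary electrophoresis. Curves are fitted bidirectionally relative to DMSO.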

A short description of assay [19]: ATG_GRE_CIS: Attagene CIS-FACTORIAL HepG2 Assay for human Glucocorticoid Response Elements (GRE) (AID 2282947). As to conditions: HepG2 GRE cis-reporter, Attagene multiplex mRNA; actives raise or lower the signal. Summed up: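 Assay uses human hepatoma HepG2 cells transfected with cis-promoter reporter units, exposed 24 h. mRNA from reporters detected by RT-PCR plus capillary electrophoresis; DMSO serves as negative control and baseline.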

Assay [20] can be described thus: ATG_PBREM_CIS: Attagene CIS-FACTORIAL HepG2 Assay for human Phenobarbital-responsive Enhancer Module (PBREM) (AID 2282955). The conditions noted are these: HepG2 PBREM cis-reporter, Attagene multiplexed transcription; actives raise or lower the signal. The method in brief:
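Transfected liver-derived HepG2 cells exposed 24 h; PBREM reporter transcript quantified via RT-PCR and capillary electrophoresis, with activity in either direction referenced to DMSO.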

Sequence of Heat shock factor protein 1 (Homo sapiens) (Q00613 whole entry, looked up): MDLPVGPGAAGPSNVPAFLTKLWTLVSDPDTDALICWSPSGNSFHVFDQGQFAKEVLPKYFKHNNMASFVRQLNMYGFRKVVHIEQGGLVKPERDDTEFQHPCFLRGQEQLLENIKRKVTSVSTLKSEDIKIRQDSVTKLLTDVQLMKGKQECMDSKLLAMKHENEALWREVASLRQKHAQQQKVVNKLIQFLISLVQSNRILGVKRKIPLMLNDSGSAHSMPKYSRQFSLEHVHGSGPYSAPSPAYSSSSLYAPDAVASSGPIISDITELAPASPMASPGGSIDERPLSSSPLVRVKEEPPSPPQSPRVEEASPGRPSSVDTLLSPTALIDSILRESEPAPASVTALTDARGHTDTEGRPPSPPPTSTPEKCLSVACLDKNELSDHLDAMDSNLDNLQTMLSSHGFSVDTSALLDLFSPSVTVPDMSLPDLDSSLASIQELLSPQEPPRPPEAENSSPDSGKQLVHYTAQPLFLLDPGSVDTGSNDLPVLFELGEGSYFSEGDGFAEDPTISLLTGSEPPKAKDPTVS
Sequence of Hypoxia-inducible factor 1-alpha (Homo sapiens) (Q16665 whole entry, looked up): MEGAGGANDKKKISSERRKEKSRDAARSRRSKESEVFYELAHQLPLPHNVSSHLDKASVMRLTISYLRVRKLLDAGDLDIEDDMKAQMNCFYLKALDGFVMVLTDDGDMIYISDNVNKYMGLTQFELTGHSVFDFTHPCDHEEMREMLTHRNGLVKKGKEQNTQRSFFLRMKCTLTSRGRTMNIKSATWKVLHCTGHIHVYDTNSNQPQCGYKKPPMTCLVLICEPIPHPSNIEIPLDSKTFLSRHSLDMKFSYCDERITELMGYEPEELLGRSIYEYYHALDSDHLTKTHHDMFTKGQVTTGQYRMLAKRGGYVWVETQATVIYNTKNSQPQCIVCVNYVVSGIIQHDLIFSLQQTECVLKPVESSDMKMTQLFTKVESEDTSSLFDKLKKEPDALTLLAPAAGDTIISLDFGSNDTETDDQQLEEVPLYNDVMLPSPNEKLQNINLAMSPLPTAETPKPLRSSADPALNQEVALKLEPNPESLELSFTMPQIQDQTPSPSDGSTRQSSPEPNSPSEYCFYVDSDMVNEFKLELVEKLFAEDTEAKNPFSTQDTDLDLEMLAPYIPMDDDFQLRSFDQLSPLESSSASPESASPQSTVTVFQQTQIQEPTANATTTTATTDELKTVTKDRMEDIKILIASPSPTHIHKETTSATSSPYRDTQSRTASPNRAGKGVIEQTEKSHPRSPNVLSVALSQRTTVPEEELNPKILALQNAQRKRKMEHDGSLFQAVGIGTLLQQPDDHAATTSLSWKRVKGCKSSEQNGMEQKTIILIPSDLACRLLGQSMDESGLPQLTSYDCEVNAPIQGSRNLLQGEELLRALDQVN
Sequence of Hepatocyte nuclear factor 6 (Homo sapiens) (Q9UBC0 whole entry, looked up): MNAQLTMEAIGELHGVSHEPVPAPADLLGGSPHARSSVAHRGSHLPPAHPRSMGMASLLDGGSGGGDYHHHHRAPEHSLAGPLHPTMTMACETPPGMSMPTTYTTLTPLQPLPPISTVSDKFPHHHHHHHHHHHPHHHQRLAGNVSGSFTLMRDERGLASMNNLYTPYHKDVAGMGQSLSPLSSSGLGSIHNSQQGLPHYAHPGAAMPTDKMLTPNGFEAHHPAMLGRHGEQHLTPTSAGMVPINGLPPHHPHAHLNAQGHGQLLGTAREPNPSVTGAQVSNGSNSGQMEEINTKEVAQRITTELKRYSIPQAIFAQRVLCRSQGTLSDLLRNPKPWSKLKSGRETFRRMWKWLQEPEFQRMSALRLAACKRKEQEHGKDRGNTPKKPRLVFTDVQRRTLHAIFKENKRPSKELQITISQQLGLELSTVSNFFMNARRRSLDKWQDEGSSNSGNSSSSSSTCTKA
Sequence of Hepatocyte nuclear factor 3-beta (Homo sapiens) (Q9Y261 whole entry, looked up): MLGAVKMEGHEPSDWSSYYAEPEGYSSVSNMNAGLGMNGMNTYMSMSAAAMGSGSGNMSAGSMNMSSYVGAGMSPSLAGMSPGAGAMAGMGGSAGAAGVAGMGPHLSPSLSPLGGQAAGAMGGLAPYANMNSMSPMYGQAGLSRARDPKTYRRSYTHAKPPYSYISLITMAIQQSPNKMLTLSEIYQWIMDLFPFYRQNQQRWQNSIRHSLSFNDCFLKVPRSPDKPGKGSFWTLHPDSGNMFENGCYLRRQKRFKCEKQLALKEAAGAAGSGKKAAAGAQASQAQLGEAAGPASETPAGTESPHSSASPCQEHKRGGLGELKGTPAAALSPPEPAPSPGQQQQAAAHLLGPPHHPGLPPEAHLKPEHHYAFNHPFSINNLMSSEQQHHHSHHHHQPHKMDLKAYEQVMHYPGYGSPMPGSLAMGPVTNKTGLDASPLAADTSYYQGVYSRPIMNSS
Sequence of Bile acid receptor (Homo sapiens) (Q96RI1 whole entry, looked up, the tested form may be a part): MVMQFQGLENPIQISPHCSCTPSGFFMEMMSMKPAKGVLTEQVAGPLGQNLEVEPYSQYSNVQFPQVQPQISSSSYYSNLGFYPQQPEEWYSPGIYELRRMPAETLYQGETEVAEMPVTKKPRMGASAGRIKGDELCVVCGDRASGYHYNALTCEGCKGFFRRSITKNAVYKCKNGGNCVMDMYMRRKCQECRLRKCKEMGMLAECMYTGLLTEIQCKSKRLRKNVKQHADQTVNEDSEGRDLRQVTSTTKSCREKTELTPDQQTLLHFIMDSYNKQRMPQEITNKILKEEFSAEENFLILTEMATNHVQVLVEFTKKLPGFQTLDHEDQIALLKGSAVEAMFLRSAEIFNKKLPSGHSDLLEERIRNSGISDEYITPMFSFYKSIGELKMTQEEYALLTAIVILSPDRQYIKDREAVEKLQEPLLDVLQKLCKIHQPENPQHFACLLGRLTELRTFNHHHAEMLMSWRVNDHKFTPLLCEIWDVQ

`O=C(Cl)c1cc(C(=O)Cl)cc(C(=O)Cl)c1`: the half-maximal activity concentration (AC50) was 138 µM (active) in [1], 153 µM (active) in assay [11] and 100 µM (active) in [17]. Also, the result in [2], in assay [3], in assay [4], in assay [5], in assay [6] and in assay [7] was inactive. Also, the outcome in [8], in assay [9], in [10], in assay [12], in assay [13] and in assay [14] was inactive. The call in assay [15], in [16] and in assay [18] was inactive.

As for `O=C(OCC1CCC2OC2C1)C1CCC2OC2C1` (centres undefined), the outcome in [1], in assay [2], in assay [3], in assay [4], in assay [5] and in [6] was inactive. Also, the compound was called inactive in [7], in [8], in assay [9], in [10], in [19] and in [12]. Also, the outcome in assay [13], in assay [14], in [15], in [16], in [17] and in assay [18] was inactive. In addition, in [20], the result was inactive.

In the case of `O=S(=O)(O)c1ccc2cc(O)c(S(=O)(=O)O)cc2c1`, the result in [1], in assay [2], in assay [3], in [4], in assay [5] and in assay [6] was inactive. In addition, the outcome in assay [7], in assay [8], in [9], in [10], in [19] and in assay [13] was inactive. In addition, the call in [14], in [16], in [17] and in assay [20] was inactive. Further, the concentration at half-maximal activity (AC50) in [12] is 160 µM (active); in assay [15], 171 µM (active); in assay [18] it was 169 µM (active).

`CCc1ccc2c(c1)C(=O)c1ccccc1C2=O`: the result in assay [1], in [2], in assay [3], in assay [4], in assay [5] and in [6] was inactive. The compound was classed as inactive in assay [7], in assay [8], in [9], in assay [10], in [19] and in [12]. For the same compound, the compound was classed as inactive in [13], in [14], in assay [15], in assay [16], in [17] and in [18].

Values taken from PubChem BioAssay (EPA / NIEHS).
